Screening results from PubChem.
Only some compounds are listed: those with a hit (about 2.3% of all), similar ones and a draw of the others.
Tau fibril FP: qHTS for Inhibitors of Tau Fibril Formation, Fluorescence Polarization. K18 P301L tau heparin fibrillization, Alexa594 FP, 6 h. 280,000 compounds, 0.39% hits. Microtubule-associated protein tau (Homo sapiens), P10636. Potency, µM (titrated, usually from 57.7 µM), without a hit: top-dose activity, negative = inhibition, hits mostly inhibitors. AID 1468, 2008; further: potency means the concentration at half of the fitted maximal effect; nearly all actives have a fitted effect of over 55% in size
Target sequence (P10636 561-689 P618L limits assumed): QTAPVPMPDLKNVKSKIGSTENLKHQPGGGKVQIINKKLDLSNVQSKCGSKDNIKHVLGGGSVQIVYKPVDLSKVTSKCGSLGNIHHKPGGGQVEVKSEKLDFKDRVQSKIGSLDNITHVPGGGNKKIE
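K18 P301L tau (15 uM unlabeled/0.24 uM Alexa 594-labeled, final) + compound + heparin 20 uM final; 100 mM NaOAc pH 7; 6 hr 37 C; ThT 30 uM final added, 1 hr RT; FP ex 555/em 632 nm.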
FBPA coupling cs: qHTS Assay for Inhibitors of Fructose-1,6-bisphosphate Aldolase from Giardia Lamblia: Coupling assay counterscreen | coupling enzyme system counterscreen, AmpLite Red fluorescence | activity change, negative = inhibition, % at 58.2 µM, hits read low | 290,000 compounds, 0.67% hits | AID 2472, 2010; in the data active means activity change below about -30%
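Coupling enzymes only (glyceraldehyde-3-phosphate) + compound, at 57.5 uM final, 10 min RT; add substrate/coupling/AmpLite Red mix, 20 min RT; fluorescence ex 525/em 598 nm. Actives flag coupling-system interference.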
Tau fluor cs: Counterscreen qHTS for Inhibitors of Tau Fibril Formation, Fluorescence Polarization; tau K18 P301L Alexa594 fluorescence, heparin fibrillization; Potency, µM (doses to about 57.7 µM), for inactives: top-dose activity change, negative = decrease; 280,000 compounds, 0.93% hits; AID 1463, 2008; further: potency means the concentration at half of the fitted maximal effect; nearly all actives have a fitted effect of over 55% in size
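Human tau K18 P301L (15 uM unlabeled, 0.24 uM Alexa 594-labeled) in 100 mM sodium acetate pH 7 with 20 uM heparin, 6 hr at 37 C. ThT 30 uM added, 1 hr ambient; Alexa 594 FP and total fluorescence read at 555/632 nm.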
USP1-UAF1 inh: Inhibitors of USP1/UAF1: Primary Screen | Ubiquitin carboxyl-terminal hydrolase 1 (Homo sapiens), O94782 | recombinant USP1/UAF1, Ub-Rhodamine cleavage fluorescence | Potency, µM (titrated, usually from 57.1 µM), for the others: at the top dose activity change, negative = inhibition, actives largely listed as inhibitors | 390,000 compounds, 0.23% hits | AID 743255, 2014; further: potency means the concentration at half of the fitted maximal effect; nearly all actives have a fitted effect of over 60% in size
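Step one: compound is pinned into 1nM USP1/UAF1 in HEPES pH 7.8 buffer with TCEP. Step two: 15 min room-temperature incubation. Step three: Ub-Rho (150nM final) starts cleavage, tracked by fluorescence over six one-minute reads.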
Tau fibril ThT: qHTS for Inhibitors of Tau Fibril Formation, Thioflavin T Binding; Microtubule-associated protein tau (Homo sapiens), P10636; recombinant tau K18 P301L, heparin-induced fibrillization, ThT fluorescence; Potency, µM (titrated, usually from 57.4 µM), for the others: at the top dose activity, negative = inhibition, hits mostly inhibitors; 270,000 compounds, 2.1% hits; AID 1460, 2008; further: potency means the concentration at half of the fitted maximal effect; nearly all actives have a fitted effect of over 55% in size
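Using a mix of unlabeled (15 uM) and Alexa 594-labeled (0.24 uM) tau K18 P301L, heparin-triggered fibrillization over 6 hr at 37 C was scored by ThT fluorescence.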
The depositor's hits bear a star; u = inconclusive; x = no result given; ! = a repeat was not active; [ ] = dose if it differs, or a comment. Unless noted, the call rests on the fitted dose curve; in most records, active means well fitted curve in the direction sought with a large enough effect; inconclusive means small, poorly fitted or top-dose-only effect, or another doubt; inactive means no such curve, though single readings can be large; an effect the other way counts as inactive or inconclusive. On the % scale 0 is the no-effect control and ±100 the full control effect.

SMILES	Tau fibril FP	FBPA coupling cs	Tau fluor cs	USP1-UAF1 inh	Tau fibril ThT
Cc1ccn2c(c1)nc(=O)c1cc(S(=O)(=O)N3CCCCC3)c(Cl)cc12	-3%	x	-9%	-29%	-2%
O=P(O)(O)OC1[C@H](O)[C@H](OP(=O)(O)O)C(OP(=O)(O)O)[C@H](OP(=O)(O)O)[C@H]1O (some centres undefined)	6%[2.34 µM]	0	3%[2.34 µM]	x	-5%[2.31 µM]
CCNc1ncc2nc(-c3cn(C)c4ccccc34)c(=O)n(Cc3cccc(OC)c3)c2n1	x	0	x	x	x
Cc1[nH]c2ccccc2c1SCc1ccccc1	-5%	-11	18µM*[quencher]	1%	u
O=C(Nn1c(O)c(C=C2N=c3ccccc3=N2)sc1=S)c1ccccc1	-2%	0	14µM*[quencher]	-17%	14µM*
COc1ccc(-c2cnnc(N/N=C/c3ccc(O)c(OC)c3)n2)cc1	4%	4	u	-2%	1.8µM*
COC1=C(OC)C(=O)C(Sc2ccc3ccccc3c2)=CC1=O	x	x	x	-22%	x
Cc1nn(-c2ccccn2)c2c1-c1nc(N3CCOCC3)ncc1CC2	-3%	-39*	-7%	7%	u
Cc1ccc2[nH]c3c(N4CCc5ccccc5C4)ncnc3c2c1	u	0	25µM*[quencher]	-30%	u
Cn1c(O)c(N=Nc2ccc(F)cc2)c2ccccc21	-6%	-4	-12%	40%	13µM*
CC(Nc1cccc2ccccc12)C(=O)N/N=C/c1ccc([N+](=O)[O-])cc1 (centres undefined)	u	-46*	7.9µM*[quencher]	-26%	u
CC(C)c1cc(Nc2cccc(O)c2)cc(C(C)C)c1O	u	-23	u	x	32µM*
O=S(=O)(c1cccc(-c2csc(N/N=C/c3ccco3)n2)c1)N1CCOCC1	10%	-1	13µM*[quencher]	-18%	14µM*
CCOC(=O)C1=C(C)Nc2sc(C(=O)c3ccc(OC)cc3)c(N)c2C1c1ccc(C(=O)OC)cc1 (centres undefined)	7%	0	5µM*[quencher]	-7%	6%
O=C(NCCCN1CCOCC1)C(=O)NCC1OCCCN1S(=O)(=O)c1cc(F)ccc1F (centres undefined)	x	x	x	-15%	x
CCOc1cc(N2CCOCC2)c(OCC)cc1NC(=O)c1ccccc1N1CCCC1=O	x	x	x	-7%	x
COc1ccc(NC(=S)N(CCC(C)C)C2CCN(C(C)C)CC2)cc1Cl	x	-47*	x	-14%	x
CCOC(=O)C1=C(C)NC2=C(C(=O)c3ccccc32)C1c1ccc([N+](=O)[O-])o1 (centres undefined)	6%	3	u	-6%	u
Cc1ccc(OCc2nc3ccccc3n2CCOc2ccc(Cl)cc2)cc1	-4%	x	-12%	-19%	-11%
CCOc1ccc(/C=N/NC(=O)Cc2csc(Nc3cccc(C(F)(F)F)c3)n2)cc1	0%	6	10µM*[quencher]	-14%	u
COc1cc2c(C)c3c4c(cc(OC)c(OC)c4c2cc1OC)CCN3C	u	-12	10µM*[quencher]	x	u
Nc1ccccc1Nc1cc(-c2cccc(Cl)c2)nn1-c1ccccc1	u	-4	13µM*[quencher]	-14%	u
CC(C(=O)Nc1cccc([N+](=O)[O-])c1)[n+]1ccccc1 (centres undefined)	-55%	-19	13%[2.34 µM]	-5%	22µM*
O=C(Nc1ccc(N2CCCC2)c(Cl)c1)c1cccs1	11%	-12	16µM*[quencher]	-13%	u
O=C(O)c1cc(N=Nc2c(O)ccc3ccccc23)cc(C(=O)O)c1	-4%	-1	-11%	u	16µM*
SMILES	Tau fibril FP	FBPA coupling cs	Tau fluor cs	USP1-UAF1 inh	Tau fibril ThT
O=C(c1cccc(F)c1)N1CCC2(CC1)CCN(c1ncccn1)CC2	x	1	x	x	x
COc1ccc(OC)c(N(CCN2C(=O)c3ccccc3C2=O)C(=O)CCl)c1	x	x	x	-18%	x
O=C(C1=C[C@@H]2[C@H]3C(=O)N(c4ccccc4Cl)C(=O)[C@H]3[C@@H](C(=O)c3ccc(Cl)cc3)N2C=C1)c1ccccc1	-9%	-19	u	x	22µM*
CCc1ccc2[nH]c(=O)c(C(c3nnnn3CC3CCCO3)N3CCCc4ccccc43)cc2c1 (centres undefined)	u	-31*	-27%	-17%	11µM*
Cc1cccc(NC(=O)c2ccc(-n3cccn3)c([N+](=O)[O-])c2)c1	0%	-33*	u	-25%	6.3µM*
COc1ccc(/C=N/Nc2ncccc2[N+](=O)[O-])c(OC)c1	1%	-4	u	-20%	13µM*
COc1cccc(Nc2c(Nc3cccc(OC)c3)c(=O)c2=O)c1	x	1	x	-7%	x
NS(=O)(=O)c1ccc(CCNC(=O)c2ccc3nc(CCc4ccccc4)oc3c2)cc1	-10%	x	-10%	-14%	-1%
Cc1cccc2cc3c(N)c(C#N)sc3nc12	u	3	u	-23%	13µM*
CCC(=C(CC)c1ccc(O)cc1)c1ccc(O)cc1	x	1	x	x	x
CS(=O)(=O)Nc1c(O)ccc2c1CCCC2C1=NCCN1 (centres undefined)	-7%	x	-2%	x	-3%
Cc1ccccc1OCCNc1cc(N2CCN(CCO)CC2)ccc1[N+](=O)[O-]	-2%	-1	u	-26%	13µM*
O=C1Nc2ccc([N+](=O)[O-])cc2OC1CCN1CCN(c2ccccc2)CC1 (centres undefined)	1%	1	-23%	-26%	10µM*
O=C(c1ccc(Cl)nc1)c1cccs1	-1%	5	-2%	u	-2%
O=c1cc(-c2ccccc2)oc2cc(O)ccc12	x	3	x	-3%	x
COc1cc(NC(=O)Cn2c(=O)n(CC(=O)NCCc3ccc(OC)c(OC)c3)c(=O)c3sccc32)cc(OC)c1	-14%	x	-17%	u	u
COc1ccc(Cl)cc1NC(=O)c1ccc2c(c1)CCCN2S(C)(=O)=O	-16%	x	u	-26%	-5%
